From PubChem BioAssay (NCI)
The panel holds about 83,000 compounds, 20% with a hit somewhere; the sample as a whole holds those more often.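 Assay: single dose, 48 h. Readout: percent growth (0 = no net growth; negative = cell death). Active: <10.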 Unmarked numbers belong to inactive results. The source made the active and inactive calls.

What was measured:
Experiment in all cases: NCI-60 one-dose screen, 48 h (100 = growth as untreated, 0 = no growth, -100 = all killed)
SK-MEL-2 melanoma = test system: SK-MEL-2 melanoma
EKVX NSCLC = test system: EKVX NSCLC
SN12C renal = test system: SN12C renal
UO-31 renal = test system: UO-31 renal
TK-10 renal = test system: TK-10 renal
ACHN renal = details: 10 µM unless noted
CAKI-1 renal = details: 10 µM unless noted
A498 renal = test system: A498 renal
CCRF-CEM leukemia = test system: CCRF-CEM leukemia
MOLT-4 leukemia = test system: MOLT-4 leukemia

## Nc1nc(Nc2ccc(F)cc2)nn1C(=O)c1cc(Cl)ccc1Cl
SK-MEL-2 melanoma; 10 µM unless noted
  growth: 97.3%
EKVX NSCLC; 10 µM unless noted
  growth: 99.7%
SN12C renal; 10 µM unless noted
  growth: 68%
UO-31 renal; 10 µM unless noted
  growth: 64.7%
TK-10 renal; 10 µM unless noted
  growth: 104%
ACHN renal
  growth: 58.9%
CAKI-1 renal
  growth: 51.6%
A498 renal; 10 µM unless noted
  growth: 68.4%
CCRF-CEM leukemia; 10 µM unless noted
  growth: 60.4%
MOLT-4 leukemia; 10 µM unless noted
  growth: 75.4%

## COc1ccc(C/C(C)=C(\c2ccc(O)cc2)c2ccc(OCCCN(C)C)cc2)cc1
SK-MEL-2 melanoma; 10 µM unless noted
  growth: 88.4%
EKVX NSCLC; 10 µM unless noted
  growth: 98.2%
SN12C renal; 10 µM unless noted
  growth: 93.3%
UO-31 renal; 10 µM unless noted
  growth: 77.7%
TK-10 renal; 10 µM unless noted
  growth: 86.9%
ACHN renal
  growth: 109%
CAKI-1 renal
  growth: 107%
A498 renal; 10 µM unless noted
  growth: 101%
CCRF-CEM leukemia; 10 µM unless noted
  growth: 73.9%
MOLT-4 leukemia; 10 µM unless noted
  growth: 68.8%

## N#Cc1c(N)nnn1Cc1cc(=O)oc2ccc(O)cc12
SK-MEL-2 melanoma; 10 µM unless noted
  growth: 117%
EKVX NSCLC; 10 µM unless noted
  growth: 117%
SN12C renal; 10 µM unless noted
  growth: 106%
UO-31 renal; 10 µM unless noted
  growth: 90.5%
TK-10 renal; 10 µM unless noted
  growth: 104%
ACHN renal
  growth: 106%
CAKI-1 renal
  growth: 107%
A498 renal; 10 µM unless noted
  growth: 102%
CCRF-CEM leukemia; 10 µM unless noted
  growth: 93.8%
MOLT-4 leukemia; 10 µM unless noted
  growth: 109%

## COc1ccc(C(=O)/C=C/c2ccc(OCc3cccc(C(F)(F)F)c3)c(OC)c2)cc1OC
SK-MEL-2 melanoma; 10 µM
  growth: 89.1%
SK-MEL-2 melanoma; 100 µM
  growth: 32.6%
EKVX NSCLC; 10 µM
  growth: 114%
EKVX NSCLC; 100 µM
  growth: 16.1%
SN12C renal; 10 µM
  growth: 97%
SN12C renal; 100 µM
  growth: 17%
UO-31 renal; 10 µM
  growth: 67.2%
UO-31 renal; 100 µM
  growth: 24.6%
TK-10 renal; 10 µM
  growth: 117%
TK-10 renal; 100 µM
  growth: 7.32% (active)
ACHN renal
  growth: 93.4%
A498 renal; 10 µM
  growth: 93.9%
A498 renal; 100 µM
  growth: -12.8% (active)
CCRF-CEM leukemia; 10 µM
  growth: 51.1%
CCRF-CEM leukemia; 100 µM
  growth: 12.6%
MOLT-4 leukemia; 10 µM
  growth: 42.2%
MOLT-4 leukemia; 100 µM
  growth: -3.95% (active)

## CC(=O)/C=C/c1ccc(OCc2ccc(C(C)(C)C)cc2)cc1
SK-MEL-2 melanoma; 10 µM
  growth: 91.5%
SK-MEL-2 melanoma; 100 µM
  growth: -21.6% (active)
EKVX NSCLC; 10 µM
  growth: 95.1%
EKVX NSCLC; 100 µM
  growth: 24.8%
SN12C renal; 10 µM
  growth: 80%
SN12C renal; 100 µM
  growth: 28.1%
UO-31 renal; 10 µM
  growth: 68.6%
UO-31 renal; 100 µM
  growth: 14.8%
TK-10 renal; 10 µM
  growth: 111%
TK-10 renal; 100 µM
  growth: 55.1%
ACHN renal
  growth: 82.6%
A498 renal; 10 µM
  growth: 80.4%
A498 renal; 100 µM
  growth: -94.2% (active)
CCRF-CEM leukemia; 10 µM unless noted
  growth: 28% [100 µM]
MOLT-4 leukemia; 10 µM
  growth: 68.3%
MOLT-4 leukemia; 100 µM
  growth: 13.1%

## Cc1ccc(Nc2nc(-c3cc(O)c(C)c(C)c3O)cs2)cc1
SK-MEL-2 melanoma; 10 µM unless noted
  growth: 105%
EKVX NSCLC; 10 µM unless noted
  growth: 97.4%
SN12C renal; 10 µM unless noted
  growth: 97%
UO-31 renal; 10 µM unless noted
  growth: 89.7%
TK-10 renal; 10 µM unless noted
  growth: 120%
ACHN renal
  growth: 99.1%
CAKI-1 renal
  growth: 92.7%
A498 renal; 10 µM unless noted
  growth: 123%
CCRF-CEM leukemia; 10 µM unless noted
  growth: 14.8%
MOLT-4 leukemia; 10 µM unless noted
  growth: 26.5%

## CCNC(=O)Oc1ccc(/C(=C(/C)Cc2ccc(OC)cc2)c2ccc(OCCN(CC)CC)cc2)cc1
SK-MEL-2 melanoma; 10 µM unless noted
  growth: 86.5%
EKVX NSCLC; 10 µM unless noted
  growth: 69.6%
SN12C renal; 10 µM unless noted
  growth: 68.6%
UO-31 renal; 10 µM unless noted
  growth: 43.1%
TK-10 renal; 10 µM unless noted
  growth: 65.9%
ACHN renal
  growth: 81.5%
CAKI-1 renal
  growth: 61.4%
A498 renal; 10 µM unless noted
  growth: 80%
CCRF-CEM leukemia; 10 µM unless noted
  growth: 35.6%
MOLT-4 leukemia; 10 µM unless noted
  growth: 14.7%

## O=C(Nc1ccccc1C(=O)N/N=C(\c1ccccc1)c1ccccn1)c1ccccc1
SK-MEL-2 melanoma; 10 µM unless noted
  growth: 30.2%
EKVX NSCLC; 10 µM unless noted
  growth: 10.1%
SN12C renal; 10 µM unless noted
  growth: 25.4%
UO-31 renal; 10 µM unless noted
  growth: 8.85% (active)
TK-10 renal; 10 µM unless noted
  growth: 47.4%
ACHN renal
  growth: 13.6%
CAKI-1 renal
  growth: 16.9%
A498 renal; 10 µM unless noted
  growth: 16.5%
CCRF-CEM leukemia; 10 µM unless noted
  growth: -2.61% (active)
MOLT-4 leukemia; 10 µM unless noted
  growth: 2.47% (active)

## C#Cc1cc(C(=O)Nc2ccc(CN3CCN(C)CC3)c(C(F)(F)F)c2)ccc1C
SK-MEL-2 melanoma; 10 µM unless noted
  growth: 91.1%
EKVX NSCLC; 10 µM unless noted
  growth: 91.5%
SN12C renal; 10 µM unless noted
  growth: 84.5%
UO-31 renal; 10 µM unless noted
  growth: 60.2%
TK-10 renal; 10 µM unless noted
  growth: 94.7%
ACHN renal
  growth: 92.2%
CAKI-1 renal
  growth: 63.7%
A498 renal; 10 µM unless noted
  growth: 63.9%
CCRF-CEM leukemia; 10 µM unless noted
  growth: 74.8%
MOLT-4 leukemia; 10 µM unless noted
  growth: 58.9%

## COc1ccc(Nc2ncnc3ccc(-c4cncc(NS(C)(=O)=O)c4)cc23)cc1Cl
SK-MEL-2 melanoma; 10 µM unless noted
  growth: -4.48% (active)
EKVX NSCLC; 10 µM unless noted
  growth: 67.3%
SN12C renal; 10 µM unless noted
  growth: 38%
UO-31 renal; 10 µM unless noted
  growth: 50.1%
TK-10 renal; 10 µM unless noted
  growth: 18.2%
ACHN renal
  growth: 80.4%
CAKI-1 renal
  growth: 79.8%
A498 renal; 10 µM unless noted
  growth: 7.85% (active)
CCRF-CEM leukemia; 10 µM unless noted
  growth: 6.14% (active)
MOLT-4 leukemia; 10 µM unless noted
  growth: -27.6% (active)

## CN(C)CCN1C(=O)c2c(c3c4ccccc4n4c3c3c2c2ccccc2n3C2CC(O)C(O)C4(C)O2)C1=O (stereo not drawn)
SK-MEL-2 melanoma; 10 µM unless noted
  growth: 32.6%
EKVX NSCLC; 10 µM unless noted
  growth: 46.8%
SN12C renal; 10 µM unless noted
  growth: 22.1%
UO-31 renal; 10 µM unless noted
  growth: 24.1%
TK-10 renal; 10 µM unless noted
  growth: 24.6%
ACHN renal
  growth: -12.6% (active)
CAKI-1 renal
  growth: 19.6%
A498 renal; 10 µM unless noted
  growth: 32%
CCRF-CEM leukemia; 10 µM unless noted
  growth: 31.1%
MOLT-4 leukemia; 10 µM unless noted
  growth: 0.948% (active)

## COc1ccc(-c2[nH]c3ccccc3c2-c2ccc(OC)cc2)cc1
SK-MEL-2 melanoma; 10 µM unless noted
  growth: 64.6%
EKVX NSCLC; 10 µM unless noted
  growth: 73.8%
SN12C renal; 10 µM unless noted
  growth: 63.4%
UO-31 renal; 10 µM unless noted
  growth: 67.7%
TK-10 renal; 10 µM unless noted
  growth: 87.4%
ACHN renal
  growth: 65.3%
CAKI-1 renal
  growth: 63.2%
A498 renal; 10 µM unless noted
  growth: 45%
CCRF-CEM leukemia; 10 µM unless noted
  growth: 9.28% (active)
MOLT-4 leukemia; 10 µM unless noted
  growth: 49.9%
